# PubChem BioAssay
# Activity calls are given as the source filed them. Cut-off read from the data, not from the text of the source: active = inhibition above about 31%; inactive = the rest.
# Experiment: reversal of MRP1-mediated doxorubicin resistance, pilot screen, H69AR cells, doxorubicin co-treatment (AID 601)
# Conditions: H69AR cells, CellTiter-Glo, 72 h; compound alone cytotoxicity; at 10 µM
row,Compound,viability [%]
1,c1ccc2ncc(-n3cnnn3)cc2c1,94
2,CC(=O)Nc1ccc(OC(=O)c2cccnc2)cc1,99.9
3,O=C(CN1C(=O)c2cccc3cccc1c23)N1CCN(c2ccccc2)CC1,113
4,CSc1ccccc1NC(=O)c1c(Br)cnn1C,101
5,O=C(c1ccccc1Oc1nnnn1-c1ccccc1)N1CCOCC1,79.6
6,O=C(CSc1nnc(COc2ccc(Cl)cc2)o1)N1CCN(c2ccccc2)CC1,90.2
7,CCOC(=O)c1ccccc1NC(=O)Cn1cnc2c(cnn2-c2ccc(OC)cc2)c1=O,101
8,COC(=O)c1c(C)oc2ccc(NS(=O)(=O)c3cccs3)cc12,78.9
9,COc1cc2[nH]c(=O)n(CCC(=O)N3CCc4ccccc4C3)c(=O)c2cc1OC,92.4
10,CCOC(=O)c1c(NC(=O)CSc2nnc(-c3cccnc3)o2)sc(C)c1C,99.1
11,CC1CCN(C(=O)CSc2nnc(-c3ccc(S(=O)(=O)N4CCOCC4)cc3)n2C)CC1,88.3

# Experiment: 384-well plate pilot, post-Golgi transport modulator project, inhibition of yeast transport mutant growth (AID 636)
# Conditions: absorbance 615 nm, about 18 h, stronger effect = higher value
row,Compound,inhibition
1,O=C(CS(=O)(=O)c1cn(Cc2ccc(Cl)cc2)c2ccccc12)N1CCCC1,-5.2% (inactive)
2,O=c1c2cc(N3CCOCC3)ccc2[nH]c(=S)n1CCCN1CCCC1,-5.41% (inactive)
3,CCOC(=O)c1[nH]c(C)c(C(=O)Nc2ccc(C)c(Cl)c2)c1C,-5.53% (inactive)
4,CSc1nnc(-c2nnc(SC)n2-c2ccccc2)n1-c1ccccc1,-5.73% (inactive)
5,COc1ccc(C(=O)NCc2ccccc2OC)cc1,-6.58% (inactive)
6,CCOC(=O)c1[nH]c(C)c(C(=O)N2CCN(C(=O)c3ccco3)CC2)c1C,-11.6% (inactive)
7,O=C(O)c1oc2ccccc2c1-n1cccc1,-4.8% (inactive)
8,Cc1nn(-c2ccc(F)cc2)c(C)c1NS(=O)(=O)c1ccc(Cl)cc1,-8.27% (inactive)
9,O=C(CSc1nnc(-c2ccccc2)c(-c2ccccc2)n1)N1CCOCC1,0% (inactive)
10,O=C(NCCCNC(=O)c1ccccn1)c1ccccn1,-5.89% (inactive)
11,Cn1c(=O)c2[nH]c(NCC3CCCO3)nc2n(-c2ccccc2)c1=O (stereo unspecified),-4.87% (inactive)
12,CCOC(=O)c1c(C)[nH]c(C=Nc2ccccc2)c1O,-4.13% (inactive)
13,COc1ccc(-n2c(SCc3ccc(C#N)cc3)nnc2-c2ccccn2)cc1,-7.16% (inactive)
14,O=C(O)c1ccc2c(c1)N(Cc1ccccc1F)C(=O)c1ccccc1S2=O (stereo unspecified),-3.73% (inactive)
15,Cc1onc(-c2ccccc2Cl)c1C(=O)Nc1cccc(-c2cn3cccnc3n2)c1,-5.39% (inactive)
16,COc1cc(OC)cc(C(=O)NCCN2CCOCC2)c1,-4.47% (inactive)
17,Cn1c(=O)[nH]c(=O)c2c1nc(N1CCNCC1)n2CCOc1ccccc1,4.32% (inactive)
18,COc1ccc(CC(NC(C)=O)C(=O)NC2CCN(c3nc(C)cc(C)c3C#N)CC2)c(OC)c1 (stereo unspecified),-0.41% (inactive)
19,C[C@H](NC(=O)NCc1cccs1)C(=O)O,-3.87% (inactive)
20,O=C(CCS(=O)(=O)c1cc(Br)cc2c1N(C(=O)C1CC1)CC2)NCC1CCCO1 (stereo unspecified),0.51% (inactive)

row,Compound,inhibition
1,CCC1CCCCN1C(=O)Cn1c(C(=O)OC)cc2sc(Cl)cc21 (stereo unspecified),-0.64% (inactive)
2,CC(=O)c1cnc2cc(-c3ccccc3)nn2c1C,0% (inactive)
3,CCOC(=O)C1CCN(S(=O)(=O)c2cc(Cl)c(C)cc2OC)CC1,-2.5% (inactive)
4,CCCN1CCN(C(=O)Cn2c(=O)oc3cc(S(=O)(=O)NCc4ccccc4)ccc32)CC1,-2.67% (inactive)
5,COc1ccc(S(=O)(=O)N2CCC(C(=O)c3ccc4c(c3)OCCO4)CC2)cc1,-1.95% (inactive)
6,CCCC(=O)Nc1nnc(CC(=O)OCC)s1,-2.21% (inactive)
7,c1ccc(OCCCn2nnc(-c3cccnc3)n2)cc1,-3.68% (inactive)
8,CC(=O)N1C(=O)N(C)C2C1N(C(C)=O)C(=O)N2C (stereo unspecified),-1.18% (inactive)
9,COc1cccc(NC(=O)N2CCCC2C(=O)NC(C)C)c1 (stereo unspecified),-5.07% (inactive)
10,c1ccc2ncc(-n3cnnn3)cc2c1,-3.24% (inactive)
11,CC(=O)Nc1ccc(OC(=O)c2cccnc2)cc1,-7.57% (inactive)
12,O=C(CN1C(=O)c2cccc3cccc1c23)N1CCN(c2ccccc2)CC1,1.49% (inactive)
13,CSc1ccccc1NC(=O)c1c(Br)cnn1C,-2.6% (inactive)
14,O=C(c1ccccc1Oc1nnnn1-c1ccccc1)N1CCOCC1,-2.31% (inactive)
15,O=C(CSc1nnc(COc2ccc(Cl)cc2)o1)N1CCN(c2ccccc2)CC1,-3.2% (inactive)
16,CCOC(=O)c1ccccc1NC(=O)Cn1cnc2c(cnn2-c2ccc(OC)cc2)c1=O,-5.54% (inactive)
17,COC(=O)c1c(C)oc2ccc(NS(=O)(=O)c3cccs3)cc12,-1.32% (inactive)
18,COc1cc2[nH]c(=O)n(CCC(=O)N3CCc4ccccc4C3)c(=O)c2cc1OC,-4.73% (inactive)
19,CCOC(=O)c1c(NC(=O)CSc2nnc(-c3cccnc3)o2)sc(C)c1C,-4.34% (inactive)
20,CC1CCN(C(=O)CSc2nnc(-c3ccc(S(=O)(=O)N4CCOCC4)cc3)n2C)CC1,-4.4% (inactive)
